Records with an inconclusive call do not appear. Calls of active or inactive are those of the source. Unless noted, calls come from the whole dose curve; as a rule, active = well fitted curve in the direction sought with a large enough effect; inconclusive = small, poorly fitted or top-dose-only effect, or another doubt; inactive = no such curve, though single readings can be large; an effect the other way counts as inactive or inconclusive.
Key:
[1] = target: Cytochrome P450 1A2 (Homo sapiens) (UniProt P05177); test: p450-cyp1a2 (AID 410; calls by dose curve; note: potency is the fitted concentration of half-maximal effect;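 for activity change, negative = inhibition: -100% = full effect of reference inhibitor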)
Chain of Cytochrome P450 1A2 (Homo sapiens) (P05177 whole entry, looked up): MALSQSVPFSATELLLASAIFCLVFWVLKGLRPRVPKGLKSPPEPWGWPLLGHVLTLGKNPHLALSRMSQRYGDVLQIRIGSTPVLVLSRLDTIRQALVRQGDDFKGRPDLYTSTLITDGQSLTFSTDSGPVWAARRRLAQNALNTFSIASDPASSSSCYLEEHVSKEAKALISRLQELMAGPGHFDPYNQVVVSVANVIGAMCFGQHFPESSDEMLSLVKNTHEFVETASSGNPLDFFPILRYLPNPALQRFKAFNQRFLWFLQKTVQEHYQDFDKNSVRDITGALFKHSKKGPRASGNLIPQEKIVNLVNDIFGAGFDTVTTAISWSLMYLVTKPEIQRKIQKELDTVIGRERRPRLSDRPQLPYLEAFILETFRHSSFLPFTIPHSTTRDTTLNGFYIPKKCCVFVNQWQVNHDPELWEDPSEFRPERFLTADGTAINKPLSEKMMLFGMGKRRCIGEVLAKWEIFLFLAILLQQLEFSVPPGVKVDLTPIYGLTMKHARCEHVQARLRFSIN
Outline: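 Luminescent readout of luciferin formed from Luciferin-ME by human CYP1A2; data normalized against complete inhibition by 57 uM furafylline. Enzyme 20nM, substrate 100uM at Km, 100mM KPO4 buffer, 60 min reaction at room temperature.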

[2] = NFAT Signaling Pathway (AID 444; active = well fitted curve in either direction with a large enough effect, not every such curve was filed as active;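 note: carbachol stimulus at about its EC50 of 1 µM final; % is set by controls: 0 for no effect and ±100 for the full control effect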); conditions: Jurkat NFAT-bla M1, carbachol, beta-lactamase ratio, 5 h; at 17.2 µM (top of the series) unless noted
Outline: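 Jurkat cells with NFAT-driven β-lactamase reporter and co-expressed M1 receptor, stimulated with carbachol (final 1 uM, ~EC50), compound titration, 5 h at 37 °C. CCF4 loaded 1 h at RT; 460/530 nm ratio gave %activity and AC50.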

[3] = Stat Signaling Pathway (AID 446; active = well fitted curve in either direction with a large enough effect, not every such curve was filed as active;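 note: ME-180 cervical cancer cells given 40 pM IL-6 alongside compound; SIE-controlled beta-lactamase reporter measured as 460/530 nm FRET emission ratio; % is set by controls: 0 for no effect and ±100 for the full control effect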); conditions: ME-180 SIE beta-lactamase reporter, IL-6 stimulated, 5 h; at 17.2 µM (top of the series) unless noted
Outline: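 ME-180 cells carrying a SIE-driven beta-lactamase reporter are stimulated with 40 pM IL-6 for 5 h at 37C in the presence of compound. The 460/530 nm FRET substrate ratio is read after 2.5 h at RT. Data are normalised to 300 pM IL-6 and to 125 nM JAK inhibitor controls.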

[4] = target: Glucocorticoid receptor (Homo sapiens) (UniProt P04150); test: GR-GFP Redistribution (AID 450;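 active = compounds whose dose series gives a full or clear partial fitted curve of increased nuclear translocation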; note: potency is the fitted concentration of half-maximal effect)
Chain of Glucocorticoid receptor (Homo sapiens) (P04150 whole entry, looked up, the tested form may be a part): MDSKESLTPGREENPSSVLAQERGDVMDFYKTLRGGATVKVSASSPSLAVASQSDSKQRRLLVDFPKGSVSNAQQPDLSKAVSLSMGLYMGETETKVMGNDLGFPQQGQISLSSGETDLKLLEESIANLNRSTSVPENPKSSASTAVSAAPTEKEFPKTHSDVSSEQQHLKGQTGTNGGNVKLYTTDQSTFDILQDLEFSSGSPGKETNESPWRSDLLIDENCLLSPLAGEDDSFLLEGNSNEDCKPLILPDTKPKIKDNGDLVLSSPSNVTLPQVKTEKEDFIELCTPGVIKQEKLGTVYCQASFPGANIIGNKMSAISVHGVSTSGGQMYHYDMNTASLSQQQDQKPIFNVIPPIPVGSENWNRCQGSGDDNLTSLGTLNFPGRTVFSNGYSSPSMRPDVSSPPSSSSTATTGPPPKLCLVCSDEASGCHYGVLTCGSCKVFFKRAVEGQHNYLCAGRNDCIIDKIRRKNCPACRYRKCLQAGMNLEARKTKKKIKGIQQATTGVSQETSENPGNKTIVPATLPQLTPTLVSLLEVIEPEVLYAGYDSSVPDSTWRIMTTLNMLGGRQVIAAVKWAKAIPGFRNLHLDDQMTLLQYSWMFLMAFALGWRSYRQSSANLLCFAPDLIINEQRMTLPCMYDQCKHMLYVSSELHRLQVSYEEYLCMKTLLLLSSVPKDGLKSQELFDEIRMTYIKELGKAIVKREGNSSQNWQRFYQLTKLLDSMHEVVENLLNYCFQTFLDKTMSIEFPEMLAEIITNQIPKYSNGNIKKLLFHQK

[5] = target: Glucocorticoid receptor (Homo sapiens) (UniProt P04150); test: GR-EFC Redistribution (AID 451; calls by dose curve; note: potency is the fitted concentration of half-maximal effect); conditions: CHO-K1 GR-EFC translocation, beta-gal luminescence, 2 h
Outline: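 CHO-K1 cells expressing nuclear EA and GR-ED fragments of b-gal; compounds titrated up to 46 uM final, 2 h at 37 C. GR nuclear translocation read as complemented b-gal luminescence after 1 h RT detection.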

[6] = target: Mitogen-activated protein kinase 10 (Mus musculus) (UniProt Q61831); test: JNK3 AlphaScreen Assay (AID 530; active = well fitted curve in either direction with a large enough effect, not every such curve was filed as active;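 note: kinase came from lysate of stimulated human HepG2 cells; signal reports phosphorylation of biotinylated GST-cJun 1-79 at Ser73 with 10 µM ATP; % is set by controls: 0 for no effect and ±100 for the full control effect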)
Outline: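 Pre-activated (IL-1β/TNFα) JNK3 in HepG2 lysates phosphorylates biotin-GST-cJun(1-79), 10 uM ATP; anti-phospho-cJun(Ser73) AlphaScreen read at room temperature, pH 7.6 Tris buffer. Compounds pre-incubated 15 min as titrations.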

[7] = target: 3',5'-cyclic-AMP phosphodiesterase 4B (Homo sapiens) (UniProt Q07343); test: qHTS Assay for Inhibitors of PDE-IV (AID 607; active = well fitted activation curve with a large enough effect in the main read-out, with a control signal flat, not every such curve was filed as active; note: % of control where 0% means no effect)
Chain of 3',5'-cyclic-AMP phosphodiesterase 4B (Homo sapiens) (Q07343 whole entry, looked up): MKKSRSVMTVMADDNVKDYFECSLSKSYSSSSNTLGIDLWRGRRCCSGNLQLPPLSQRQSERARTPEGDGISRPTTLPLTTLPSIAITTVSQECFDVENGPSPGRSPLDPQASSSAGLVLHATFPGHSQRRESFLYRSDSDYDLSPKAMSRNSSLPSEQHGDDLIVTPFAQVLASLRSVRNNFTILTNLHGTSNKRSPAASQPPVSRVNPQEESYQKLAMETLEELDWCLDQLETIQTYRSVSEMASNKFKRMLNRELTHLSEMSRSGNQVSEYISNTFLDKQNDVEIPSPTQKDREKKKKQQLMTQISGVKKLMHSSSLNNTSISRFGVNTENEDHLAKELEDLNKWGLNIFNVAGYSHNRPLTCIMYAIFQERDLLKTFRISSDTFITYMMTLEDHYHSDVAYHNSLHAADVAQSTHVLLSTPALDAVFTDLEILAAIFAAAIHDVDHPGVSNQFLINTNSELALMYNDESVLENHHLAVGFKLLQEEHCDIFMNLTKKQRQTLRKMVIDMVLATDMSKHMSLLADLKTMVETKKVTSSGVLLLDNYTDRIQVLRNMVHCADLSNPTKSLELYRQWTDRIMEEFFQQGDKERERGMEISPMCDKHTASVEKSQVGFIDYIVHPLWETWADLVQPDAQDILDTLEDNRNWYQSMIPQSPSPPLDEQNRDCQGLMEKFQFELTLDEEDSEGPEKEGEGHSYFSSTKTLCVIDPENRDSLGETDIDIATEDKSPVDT
Outline: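 HEK293 ACTOne cells with CNG channel (1000/well), endogenous PDE4; membrane potential dye, compounds up to 22.9 uM final. Fluorescence Ex 535/Em 590; RO 20-1724 (100 uM final) as reference.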

[8] = target: Guanine nucleotide-binding protein G(i) subunit alpha-1 (Homo sapiens) (UniProt P63096); test: qHTS Assay for Inhibitors of RGS12 GoLoco Motif Activity (Green Fluorophore) (AID 879);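 note: 0% = labeled peptide with Gαi1 and full inhibition = labeled peptide alone without protein; negative values mean loss of peptide binding seen as reduced polarization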
Chain of Guanine nucleotide-binding protein G(i) subunit alpha-1 (Homo sapiens) (P63096 whole entry, looked up): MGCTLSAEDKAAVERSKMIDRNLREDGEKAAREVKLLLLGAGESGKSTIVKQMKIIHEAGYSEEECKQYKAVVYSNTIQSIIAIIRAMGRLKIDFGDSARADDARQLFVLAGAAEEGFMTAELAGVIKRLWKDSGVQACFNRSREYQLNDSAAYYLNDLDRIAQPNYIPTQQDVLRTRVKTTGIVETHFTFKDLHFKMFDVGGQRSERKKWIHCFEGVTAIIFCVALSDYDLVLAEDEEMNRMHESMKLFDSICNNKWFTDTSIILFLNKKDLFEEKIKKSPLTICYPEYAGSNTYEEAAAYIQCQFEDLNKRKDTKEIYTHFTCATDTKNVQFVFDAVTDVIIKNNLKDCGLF
Outline: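 Fluorescence polarization assay: 50 nM Gαi1 with 10 nM FITC-labeled RGS12 GoLoco peptide in 10 mM Tris pH 7.5, 150 mM NaCl, 0.1 mM GDP, 0.05% NP40, 10 min at room temperature with compound.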

[9] = Confirmation and Secondary Assay for Modulators of Hemoglobin Beta Chain Splicing at IVS2 654 locus (AID 910);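 note: HeLa cells stably carrying EGFP split by mutant beta-globin IVS2-654 intron; potency is the fitted concentration of half-maximal effect; potency of activators that raise GFP signal by restoring correct splicing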
Outline: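 HeLa cells stably expressing EGFP interrupted by β-globin IVS2-654 intron, seeded overnight in Opti-MEM/2% FCS, then treated 2 days at 37 °C. Restored splicing read as total peak GFP intensity per well by laser scanning cytometry (488 nm excitation, 500–520 nm emission); 500 nM antisense PNA as control.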

[10] = qHTS Assay for Identification of Small Molecule Agonists for Hypoxia Response Element Signaling Pathway (AID 914; active = well fitted activation curve with a large enough effect in the signal ratio, with a control signal flat, not every such curve was filed as active; the % refers to the signal ratio; note: % of control where 0% means no effect); conditions: ME-180 (cervical carcinoma) HRE-bla reporter, beta-lactamase ratio, CoCl2, 17 h; activation: stronger effect = higher value
Outline: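 A beta-lactamase reporter under hypoxia response element control in ME-180 cells served as the system. Compound titrations plus EC50 CoCl2 ran 17 h at 37 degrees Celsius; AC50 values were fitted from %Activity.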

[11] = qHTS Assay for Identification of Small Molecule Agonists for Thrombopoietin (TPO) Signaling Pathway (AID 917); note: % is set by controls: 0 for no effect and ±100 for the full control effect
Outline: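 Murine Ba/F3 cells stably expressing human TPO receptor and a Glycoprotein IIb promoter–luciferase reporter were IL-3-starved overnight, then treated with compounds plus TPO (26 pM final, its EC50) for 24 hrs at 37 C; luminescence was read.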

[12] = target: Muscarinic acetylcholine receptor M1 (Rattus norvegicus) (UniProt P08482); test: qHTS Assay for Antagonists of Acetylcholine Muscarinic M1 Receptor: Kinetic Measurement of Intracellular Calcium Response (AID 943); note: nearly all actives have a fitted effect of over 75% in size; note: potency is the fitted concentration of half-maximal effect;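 for activity change, negative = inhibition: Fluo-4 calcium signal as peak divided by basal fluorescence over 4 min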
Chain of Muscarinic acetylcholine receptor M1 (Rattus norvegicus) (P08482 whole entry, looked up): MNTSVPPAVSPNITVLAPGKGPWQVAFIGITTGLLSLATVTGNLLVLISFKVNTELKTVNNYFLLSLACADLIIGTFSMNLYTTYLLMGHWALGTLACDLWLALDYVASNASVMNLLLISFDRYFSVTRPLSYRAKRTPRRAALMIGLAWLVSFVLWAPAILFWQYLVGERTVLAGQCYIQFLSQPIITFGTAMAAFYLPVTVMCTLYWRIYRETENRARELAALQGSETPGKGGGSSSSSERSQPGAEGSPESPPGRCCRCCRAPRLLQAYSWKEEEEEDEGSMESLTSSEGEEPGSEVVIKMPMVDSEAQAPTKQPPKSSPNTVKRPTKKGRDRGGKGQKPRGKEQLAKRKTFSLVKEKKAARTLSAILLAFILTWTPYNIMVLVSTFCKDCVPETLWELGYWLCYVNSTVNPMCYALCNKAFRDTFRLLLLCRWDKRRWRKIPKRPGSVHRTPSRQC
Outline: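 Rat M1-CHO cells, 2000/well, overnight → Fluo-4 no-wash dye with probenecid, 1 h 37C → compound 10 min, room temp → basal read 6 s → carbachol EC80 (100 nM) → 4 min kinetic read; peak/basal.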

[13] = target: Pyruvate kinase (Leishmania mexicana) (UniProt Q27686); test: qHTS Validation Assay for Inhibitors of Leishmania Mexicana Pyruvate Kinase (AID 945);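 note: 0% = DMSO only neutral control wells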
Chain of Pyruvate kinase (Leishmania mexicana) (Q27686 2-499 E452W): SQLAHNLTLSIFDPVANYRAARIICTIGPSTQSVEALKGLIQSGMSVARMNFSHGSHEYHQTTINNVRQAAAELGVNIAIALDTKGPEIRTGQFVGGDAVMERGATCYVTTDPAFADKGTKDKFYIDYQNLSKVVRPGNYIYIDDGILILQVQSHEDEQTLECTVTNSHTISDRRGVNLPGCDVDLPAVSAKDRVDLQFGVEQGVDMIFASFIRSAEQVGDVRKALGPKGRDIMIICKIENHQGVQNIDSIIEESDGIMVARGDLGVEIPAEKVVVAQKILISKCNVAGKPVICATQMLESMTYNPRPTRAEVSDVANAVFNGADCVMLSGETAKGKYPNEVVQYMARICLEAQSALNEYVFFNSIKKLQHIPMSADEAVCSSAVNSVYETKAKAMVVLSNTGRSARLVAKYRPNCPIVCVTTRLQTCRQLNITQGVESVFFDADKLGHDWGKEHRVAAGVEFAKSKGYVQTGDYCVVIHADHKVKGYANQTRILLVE
Outline: (§1)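 Compounds are tested as eight-point concentration series. Reactions contain 0.2 nM LmPYK E451W, 0.5 mM PEP, 0.1 mM ADP, 7 mM MgCl2 and 50 mM KCl at pH 7.2, run 1 h at room temperature, then read by PKLight luminescence.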

[14] = target: Pyruvate kinase PKM (Homo sapiens) (UniProt P14618); test: qHTS Assay for Activators of Human Muscle Pyruvate Kinase (AID 954; active = well fitted curve in the direction sought with a large enough effect, not every such curve was filed as active;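 note: 0% = uninhibited enzyme and -100% = no enzyme or full thiadiazolimine inhibition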)
Chain of Pyruvate kinase PKM (Homo sapiens) (P14618 whole entry, looked up): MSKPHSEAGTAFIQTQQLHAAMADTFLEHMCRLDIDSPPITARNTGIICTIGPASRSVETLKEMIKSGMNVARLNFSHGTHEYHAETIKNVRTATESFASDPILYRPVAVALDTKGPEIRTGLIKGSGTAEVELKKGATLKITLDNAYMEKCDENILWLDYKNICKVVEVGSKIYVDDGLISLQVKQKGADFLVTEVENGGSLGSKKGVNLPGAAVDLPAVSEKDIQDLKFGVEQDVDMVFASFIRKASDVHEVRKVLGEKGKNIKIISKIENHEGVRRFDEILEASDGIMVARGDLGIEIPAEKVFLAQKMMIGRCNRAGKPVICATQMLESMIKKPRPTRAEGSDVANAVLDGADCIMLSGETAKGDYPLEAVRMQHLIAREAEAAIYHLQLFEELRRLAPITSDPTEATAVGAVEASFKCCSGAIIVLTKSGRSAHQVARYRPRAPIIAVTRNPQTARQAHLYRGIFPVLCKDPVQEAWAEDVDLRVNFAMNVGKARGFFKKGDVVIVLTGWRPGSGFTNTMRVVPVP
Outline: (§2)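 Purified human PKM2 (0.1 nM) with 0.5 mM PEP (Km) and 0.1 mM ADP in 50 mM imidazole pH 7.2, KCl, MgCl2, 1 h at room temperature; ATP formed read by coupled luciferase luminescence. Normalized to no-enzyme/110 uM thiadiazolimine inhibition; 0.3 nM enzyme column for activation.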

[15] = target: Alpha-galactosidase A (Homo sapiens) (UniProt P06280); test: Counterscreen for Glucocerebrosidase Inhibitors: qHTS Assay for Human alpha-Galactosidase at pH 4.5 (AID 992); note: 0% is about no effect
Chain of Alpha-galactosidase A (Homo sapiens) (P06280 whole entry, looked up): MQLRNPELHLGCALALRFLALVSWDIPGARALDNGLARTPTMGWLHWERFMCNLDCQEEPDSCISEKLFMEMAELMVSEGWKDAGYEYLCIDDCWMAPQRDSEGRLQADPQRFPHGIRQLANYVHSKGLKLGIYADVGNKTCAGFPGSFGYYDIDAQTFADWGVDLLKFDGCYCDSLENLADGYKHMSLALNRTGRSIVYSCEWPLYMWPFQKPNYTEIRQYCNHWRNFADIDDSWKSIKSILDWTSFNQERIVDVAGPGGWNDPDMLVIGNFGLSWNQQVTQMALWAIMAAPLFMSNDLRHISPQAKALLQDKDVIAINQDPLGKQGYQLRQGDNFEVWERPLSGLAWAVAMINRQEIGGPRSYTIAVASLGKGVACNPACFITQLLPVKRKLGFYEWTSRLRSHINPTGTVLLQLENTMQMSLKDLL
Outline: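 Human enzyme (2 nM) with 80 uM 4-methylumbelliferyl alpha-D-galactopyranoside in 50 mM citric acid, 0.005% Tween-20, pH 4.5, 20 min at room temperature. Compounds 0.7 nM–77 uM; fluorescence Ex 365/Em 440 after pH 10 stop; AC50 from Hill fits.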

[16] = target: Cytochrome P450 2C9 (Homo sapiens) (UniProt P11712); test: qHTS Assay for Inhibitors and Substrates of Cytochrome P450 2C9 (AID 883); note: % is set by controls: 0 for no effect and ±100 for the full control effect; nearly all actives have a fitted effect of over 60% in size
Chain of Cytochrome P450 2C9 (Homo sapiens) (P11712 whole entry, looked up): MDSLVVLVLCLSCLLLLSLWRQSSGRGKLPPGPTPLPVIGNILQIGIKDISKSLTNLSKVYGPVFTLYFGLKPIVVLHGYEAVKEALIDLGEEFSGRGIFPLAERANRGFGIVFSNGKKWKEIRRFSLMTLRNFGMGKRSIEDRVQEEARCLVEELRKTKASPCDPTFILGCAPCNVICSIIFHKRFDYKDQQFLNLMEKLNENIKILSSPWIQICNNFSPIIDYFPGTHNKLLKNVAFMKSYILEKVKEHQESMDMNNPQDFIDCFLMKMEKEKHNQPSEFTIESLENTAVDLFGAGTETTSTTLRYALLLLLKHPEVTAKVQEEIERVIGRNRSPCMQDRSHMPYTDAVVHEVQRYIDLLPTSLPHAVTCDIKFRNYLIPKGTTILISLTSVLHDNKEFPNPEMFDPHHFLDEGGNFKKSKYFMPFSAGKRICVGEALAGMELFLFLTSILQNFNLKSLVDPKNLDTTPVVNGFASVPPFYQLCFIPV
Outline: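 Human CYP2C9 (10nM) with Luciferin-H at 100uM (its KM) in 25mM KPO4; compound preincubated 10 min at 37C, then NADPH regeneration for 60 min at 37C. Luciferin read by luminescence after detection reagent; normalized to 57uM sulphaphenazole as full inhibition.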

[17] = target: Cytochrome P450 3A4 (Homo sapiens) (UniProt P08684); test: qHTS Assay for Inhibitors and Substrates of Cytochrome P450 3A4 (AID 884); note: % is set by controls: 0 for no effect and ±100 for the full control effect; nearly all actives have a fitted effect of over 50% in size
Outline: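 20 nM human CYP3A4 with 25 uM Luciferin-PPXE (at KM) in 200 mM KPO4, preincubated 10 min with compound; NADPH regeneration started a 60 min RT reaction. Luciferin detected by luminescence, normalized to 57 uM ketoconazole as full inhibition.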

[18] = target: Cytochrome P450 2D6 (Homo sapiens) (UniProt P10635); test: qHTS Assay for Inhibitors and Substrates of Cytochrome P450 2D6 (AID 891);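 note: luciferin methyl ether substrate demethylated by CYP2D6 with NADPH regeneration; % is set by controls: 0 for no effect and ±100 for the full control effect; nearly all actives have a fitted effect of over 60% in size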
Outline: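 Human CYP2D6 (5 nM) with 30 uM Luciferin-ME EGE (at Km) in 100 mM KPO4, compound preincubated 10 min, then NADPH regeneration system for 60 min at room temperature. Luciferin read by luminescence; normalized to 1.43 uM quinidine.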

[19] = target: Cytochrome P450 2C19 (Homo sapiens) (UniProt P33261); test: qHTS Assay for Inhibitors and Substrates of Cytochrome P450 2C19 (AID 899); note: % is set by controls: 0 for no effect and ±100 for the full control effect; nearly all actives have a fitted effect of over 60% in size
Outline: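 5 nM human CYP2C19 with 10uM Luciferin-H EGE (at KM) in 50mM KPO4, compound preincubated 10 min at 37C, then NADPH regeneration for 60 min at 37C. Luciferin read by luminescence after detection reagent; normalized to 57uM ketoconazole as full inhibition.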

[20] = target: Muscarinic acetylcholine receptor M1 (Rattus norvegicus) (UniProt P08482); test: qHTS Assay for Antagonists of Acetylcholine Muscarinic M1 Receptor: Measurement of IP-One Response (AID 944); note: nearly all actives have a fitted effect of over 75% in size
Outline: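 M1-CHO (rat), 2000 cells/well, overnight recovery; cpd 10 min; carbachol EC80 (200 nM), 30 min, HEPES buffer + 50 mM LiCl pH 7.4; IP-One HTRF, Ex 337, Em 620/665 nm.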

[21] = target: Pyruvate kinase PKM (Homo sapiens) (UniProt P14618); test: qHTS Assay for Inhibitors of Human Muscle Pyruvate Kinase (AID 958)
Outline: as §2

[22] = target: Pyruvate kinase (Leishmania mexicana) (UniProt Q27686); test: qHTS Validation Assay for Activators of Leishmania Mexicana Pyruvate Kinase (AID 959)
Outline: as §1

[23] = target: alpha-glucosidase (Oryza sativa, rice) (UniProt Q653V4); test: Counterscreen for Glucocerebrosidase Inhibitors: qHTS Assay for Rice alpha-Glucosidase at pH 5.0 (AID 997);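 note: 0% = full activity with enzyme and -100% = basal without enzyme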
Outline: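 Rice alpha-glucosidase (4 nM final) with 400 uM 4-methylumbelliferyl-alpha-D-glucopyranoside in citrate buffer pH 5.0, 20 min at room temperature, stopped at pH 10; fluorescence 365/440 nm, compounds 0.7 nM–77 uM, AC50 from Hill fits.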

[24] = target: Ubiquitin carboxyl-terminal hydrolase 1 (Homo sapiens) (UniProt O94782); test: Inhibitors of USP1/UAF1: Pilot qHTS (AID 504865);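 note: rhodamine fluorescence freed from ubiquitin-rhodamine substrate followed over time; top concentration of the series differs between compounds; % is set by controls: 0 for no effect and ±100 for the full control effect; nearly all actives have a fitted effect of over 35% in size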
Outline: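 USP1/UAF1 complex (1nM) preincubated with compound 15 min at room temperature, then Ub-Rho substrate (150nM final) added. Fluorescence read kinetically at 480/540 nm, 6 reads every 60 seconds. Buffer: 50mM HEPES pH 7.8, 0.5mM EDTA, 0.1 mg/ml BSA, 1mM TCEP, 0.01% Tween-20.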

OC[C@@H]1O[C@@H](n2cnc3cncnc32)[C@@H](O)[C@H]1O
inactive: Potency [1] | activity change, negative = inhibition [2] -10.9% [at 38 µM] | activity, negative = inhibition [3] -14.6% [at 38 µM] | Potency [4] > 46 µM | Potency [5] > 46 µM | Potency [6] | Potency [7] | outcome [8] | activation [10] 4.26% | Potency [11] | Potency [12] | Potency [13] | outcome [14] | outcome [15]
active: Potency [9] 5.01 µM

CCCCCCCCCCCCCCCCCC(=O)O[C@H](CC(=O)O)C[N+](C)(C)C
active: Potency [12] 1 µM
inactive: Potency [1] | activity, negative = inhibition [3] -28.3% [at 38 µM] | Potency [4] > 46 µM | Potency [5] > 46 µM | Potency [6] | Potency [7] | outcome [8] | Potency [16] | Potency [11] | Potency [13] | outcome [14] | outcome [15]

Nc1ncnc2c1ncn2[C@@H]1O[C@@H](COP(=O)(O)OP(=O)(O)OP(=O)(O)OP(=O)(O)OC[C@@H]2O[C@@H](n3cnc4c(N)ncnc43)[C@@H](O)[C@H]2O)[C@H](O)[C@@H]1O
active: Potency [22] 12.6 µM
inactive: Potency [1] | activity change, negative = inhibition [2] -0.343% [at 38 µM] | activity, negative = inhibition [3] 32% [at 38 µM] | Potency [4] > 46 µM | Potency [5] > 46 µM | Potency [6] | Potency [7] | outcome [8] | Potency [16] | Potency [17] | Potency [18] | Potency [19] | Potency [20] | Potency [13] | Potency [21] | outcome [15] | outcome [23]

COc1cc(/C=C\C(=O)N2CCC=CC2=O)cc(OC)c1OC
inactive: Potency [4] > 20.6 µM | Potency [5] > 20.6 µM | Potency [6] | Potency [7] | Potency [24]
active: Potency [1] 0.2 µM | activity change, negative = inhibition [2] -142% | activity, negative = inhibition [3] -101%

From PubChem BioAssay (NCATS)
